High-throughput results as filed in PubChem BioAssay.
IkB sig inh: IkB Signaling; ABC-DLBCL IkBa-CBG/CBR dual luciferase ratio, 4 h; response scale: scaled: untreated 0%, proteasome inhibitor 100%; Potency, µM (titrated, usually from 57.1 µM), for inactives: at the top dose IkBa stabilization activation; 0.04% of 110,000 active; active = well fitted curve in the direction sought with a large enough effect in the signal ratio, not every such curve was filed as active; inconclusive = small, poorly fitted or top-dose-only effect, or a change in a side signal; the % refers to the signal ratio;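 also: the direction sought is a rising ratio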
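In this assay, an IκBα–CBG68 fusion accumulates when IKK-driven degradation is blocked; native CBR normalizes for cell number. OCI-Ly3 cells were treated 4 h with compound and doxycycline, then green and red light read after Chroma-Glo addition.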
Imprint erasure: qHTS Assay for Compounds that Induce Erasure of Genomic Imprints | AID 1948, 2009 | 0.02% of 110,000 active | mouse ES Peg3-LacZ reporter, beta-gal luminescence, 40 h | Potency, µM (doses to about 60.7 µM), for the others: at the highest dose activity change, positive = activation, actives largely listed as activators
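Imprint erasure is scored as LacZ activity from the silenced maternal Peg3 allele in feeder-free female ES cells cultured 40 h with LIF. Luminescence is normalized to in-plate negative controls and fitted to the Hill equation.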
p53ts 39C tox: qHTS Screen for Compounds that Selectively Target Cancer Cells with p53 Mutations: Cytotoxicity of p53ts Cells at the Nonpermissive Temperature | H1299-p53A138V viability at 39C, ATP luminescence, 24 h | Potency, µM (series often up to 46.1 µM), inactives show at the highest dose activity change, negative = cell killing, usual class: cytotoxic | 1.5% of 130,000 active | AID 902, 2007; also: % is scaled to controls: 0 for no effect and ±100 for the full control effect; nearly all actives have a fitted effect of over 55% in size
p53ts 32C tox: qHTS Screen for Compounds that Selectively Target Cancer Cells with p53 Mutations: Cytotoxicity of p53ts Cells at the Permissive Temperature | H1299-p53A138V at 32C, ATP luminescence viability, 24 h | Potency, µM (doses to about 46.1 µM), for the others: at the highest dose activity change, negative = cytotoxicity, most hits filed as cytotoxic | 0.93% of 130,000 active;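 also: 0% = DMSO and -100% = full killing by reference compound; nearly all actives have a fitted effect of over 55% in size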
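Viability by ATPlite luminescence after 24 h compound treatment (up to 46 uM) at the permissive 32C. Cells are H1299 carrying p53 A138V. Scale runs from DMSO basal to 100 uM tamoxifen as full kill; AC50 from Hill fits.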
Numbers without * were called inactive; ? = inconclusive; · = no result shown; ! = a repeat was not active; [ ] = dose if it differs, or a comment. Most compounds without a hit are left out; they make up all but 1.8% or so of the library. Unless noted, calls follow the shape of the dose curve; as a rule, active = well fitted curve in the direction sought with a large enough effect; inconclusive = small, poorly fitted or top-dose-only effect, or another doubt; inactive = no such curve, though single readings can be large; an effect the other way counts as inactive or inconclusive. Potency is read from the fitted curve at half-maximal effect.

SMILES | IkB sig inh | Imprint erasure | p53ts 39C tox | p53ts 32C tox
O=C1C(C=Nc2ccccc2O)=C(O)c2ccccc21 | ? | -75% | ? | 10µM*
COc1cc(NC(=O)C2CCCN(S(=O)(=O)c3ccc4c(c3)CCCC(=O)N4)C2)cc(OC)c1 (configuration not stated) | ? | -3%[10.9 µM] | 16% | -2%
CN(Cc1ccco1)c1cc(-c2cccc(C#N)c2)ncn1 | -1%[11.4 µM] | -7% | -7% | 3%
COc1ccc(NC(=O)Cn2c(=O)n(-c3ccc(CC(=O)NCC4CCCO4)cc3)c(=O)c3ccccc32)c(OC)c1 (configuration not stated) | -1% | 6%[10.9 µM] | -6% | -28%
CCCN(CCC)CCCNC(=O)c1cc2c(-c3ccc(Cl)cc3)nn(C)c2s1 | ? | 2%[10.9 µM] | 13µM* | -10%
CCOC(=O)CSc1nc2c(c(=O)n1-c1ccc(OCC)cc1)SCC2 | 0% | -7% | -3% | 10%
Nc1ccc2nc(-c3cc(Cl)c(N)c(Cl)c3)[nH]c2c1 | · | · | ? | 14µM*
COc1c(O)cc2c(c1O)C1OC(CO)C(O)[C@H](O)[C@H]1OC2=O (some centres not stated) | · | 7.9µM* | 1% | 3%
COc1ccc(C2CC(c3c(O)cc(C)oc3=O)=NCCS2)c(OC)c1 (configuration not stated) | -1% | -17% | 2.5µM* | 4µM*
N#Cc1ccccc1Cn1c(=O)n(-c2ccc(CC(=O)NCc3ccco3)cc2)c(=O)c2sccc21 | -2% | -11% | 2% | 2%
CCOc1ccc(-n2nc3ccc(NC(=O)COc4ccccc4)cc3n2)cc1 | -2% | -3%[10.9 µM] | 10% | -7%
COc1cccc(NC(=O)CSc2nnc(-c3ccc(C)cc3)o2)c1 | 11% | -85% | ? | -22%
COc1ccccc1Nc1nn2c(=O)c3ccc(C(=O)NCc4cccs4)cc3nc2s1 | ? | -28%[10.9 µM] | 10µM* | 3.2µM*
COc1cccc(-c2cc(C(=O)N3CCCCCC3)no2)c1 | ? | -65% | 10µM* | 13µM*
CCCOc1ccc(N2C(=O)CC(SCCN)C2=O)cc1 (configuration not stated) | 0% | -78% | 10µM* | 13µM*
CCc1nn(CC(=O)NCCOC)c(=O)c2cc3cc(F)ccc3n12 | -1% | 1%[10.9 µM] | 7% | 3%
Cc1ccc(NC(=O)Cn2ccn(Cc3ccc(Cl)cc3)c(=O)c2=O)cc1C | 3% | 8%[10.9 µM] | ? | 19%
O=S1(=O)C=C(Sc2nc3ccccc3s2)c2ccccc21 | ? | -36% | ? | 13µM*
COc1ccc(C(=O)N2CCC[C@@]3(CCN(Cc4nccs4)C3)C2)cc1 | 0%[11.4 µM] | · | -7% | 9%
COc1ccc(CCCO[C@@H](Cn2ccnc2)c2ccc(OC)cc2)cc1 | ? | -16% | 32µM* | ?
CCNc1nc(NC#N)nc(SCC(=O)OCC)n1 | -2% | -1% | -5% | -7%
CC(C)C(=O)Nc1ccccc1C(=O)OCc1cc(=O)n2nc(C3CC3)sc2n1 | 2% | -14%[10.9 µM] | 30% | 1%
Fc1ccc(-n2ncc3c(N4CCCCCC4)ncnc32)cc1 | 0% | -24%[10.9 µM] | 5µM* | ?
c1ccc2c(c1)CCN(Cc1nnnn1Cc1ccc3c(c1)OCO3)C2 | -1% | -15% | -11% | 4%
CC(C)CCNC(=O)c1cccc(Nc2nc3ccccc3n3nnnc23)c1 | ? | -19%[10.9 µM] | 10µM* | ?
SMILES | IkB sig inh | Imprint erasure | p53ts 39C tox | p53ts 32C tox
O=C(CN1C(=O)COc2ccccc21)N(Cc1cccnc1)Cc1cccc(F)c1 | -3% | -3% | 1% | -5%
CC(C)=CC(=O)Nc1ccc2c(c1)OCO2 | 1% | -89% | ? | 10µM*
COc1ccc2c(c1)CCc1c(C(=O)NCc3ccco3)noc1-2 | 2% | -29% | -25% | -23%
O=S1(=O)CCN2C(=N1)Sc1c2ccc2c1CCCC2 | -5% | -11% | -28% | -20%
C=CCn1c(-c2ccc(OC)cc2)nc2ccccc21 | -1% | -40% | ? | 16µM*
COc1ccc(-n2ncc3c(NC(C)(C)CO)ncnc32)cc1 | -2% | -17%[10.9 µM] | 10µM* | 13µM*
COCc1cc(CN2CCCC2)c(O)c2ncccc12 | 0% | -23% | ? | 4%
CCn1c(=NC(=O)c2ccc3c(c2)OCCO3)sc2c(C)ccc(OC)c21 | -2% | -14%[10.9 µM] | 10µM* | -17%
CCN(Cc1ccccc1)C(=O)c1cc2ccc3cccnc3c2[nH]1 | ? | -4%[10.9 µM] | 32µM* | ?
Cc1nnc(SCC(=O)NCc2cccc(F)c2)c2nn(-c3ccccc3)c(C)c12 | -3% | -7%[10.9 µM] | 5% | 19%
CCCCN(C)CC(O)Cn1cc(/C=C/C(=O)c2ccc(OC)c(OC)c2)c2ccccc21 (configuration not stated) | ? | ? | 16µM* | 20µM*
COc1ccc(CCN2CCC(CNC(=O)c3cnn(-c4ccccc4)c3C3CCN(C(=O)OC(C)(C)C)CC3)CC2)cc1 | ? | -10%[10.9 µM] | 13µM* | -9%
CCOc1ccc(C(C)(C)C)cc1S(=O)(=O)N1CC(C)OC(C)C1 (configuration not stated) | 3% | 15% | 6% | 8%
O=C(/C=C/c1ccc2c(c1)OCO2)c1cccs1 | · | -46% | 20µM* | 16µM*
CCCCCCCC/C=C\CCCCCCCC(=O)NCc1ccc(O)c(OC)c1 | 0% | -13% | 32µM* | ?
CCN1C(C(=O)c2ccccc2)=C(OC(=O)COc2ccc(OC)cc2)c2ccccc2S1(=O)=O | ? | -12%[10.9 µM] | ? | 2%
Cc1ccsc1C(=O)OCC(=O)NCC1CCCO1 (configuration not stated) | -1% | -6% | 9% | 3%
Cc1cc(C)cc(C(=O)Nc2nnc(SCC(=O)N3CCCc4ccccc43)s2)c1 | · | · | 20% | ·
CSc1ccc2c(c1)N(CC[C@H]1CCCCN1C)c1ccccc1S2 | 0%[25.6 µM] | -16%[16.8 µM] | 13µM*! | ·
Cc1nn(C(=O)c2cccs2)c(N)c1-c1ccccc1 | 1% | -8% | ? | 13µM*
O=C(Nc1cccc(-c2cn3ccsc3n2)c1)c1ccccc1 | ? | 2% | 16µM* | ?
